# Laboratory results reported in PubChem BioAssay (Tox21).
# Records with an inconclusive call do not appear. A call without a number means that no potency is given here. Activity calls are given as the source filed them. The call rests on the fitted dose curve; in most records, active means well fitted inhibition curve with a large enough effect in the signal ratio in the repeat runs (not every such curve was filed as active); inconclusive means weak or mixed curves, or effect the other way; inactive means no such curve, though single readings can be large or run the other way; the % refers to the signal ratio.
# Biological target: Glucocorticoid receptor (Homo sapiens) (UniProt P04150)
# Sequence (P04150 whole entry, looked up): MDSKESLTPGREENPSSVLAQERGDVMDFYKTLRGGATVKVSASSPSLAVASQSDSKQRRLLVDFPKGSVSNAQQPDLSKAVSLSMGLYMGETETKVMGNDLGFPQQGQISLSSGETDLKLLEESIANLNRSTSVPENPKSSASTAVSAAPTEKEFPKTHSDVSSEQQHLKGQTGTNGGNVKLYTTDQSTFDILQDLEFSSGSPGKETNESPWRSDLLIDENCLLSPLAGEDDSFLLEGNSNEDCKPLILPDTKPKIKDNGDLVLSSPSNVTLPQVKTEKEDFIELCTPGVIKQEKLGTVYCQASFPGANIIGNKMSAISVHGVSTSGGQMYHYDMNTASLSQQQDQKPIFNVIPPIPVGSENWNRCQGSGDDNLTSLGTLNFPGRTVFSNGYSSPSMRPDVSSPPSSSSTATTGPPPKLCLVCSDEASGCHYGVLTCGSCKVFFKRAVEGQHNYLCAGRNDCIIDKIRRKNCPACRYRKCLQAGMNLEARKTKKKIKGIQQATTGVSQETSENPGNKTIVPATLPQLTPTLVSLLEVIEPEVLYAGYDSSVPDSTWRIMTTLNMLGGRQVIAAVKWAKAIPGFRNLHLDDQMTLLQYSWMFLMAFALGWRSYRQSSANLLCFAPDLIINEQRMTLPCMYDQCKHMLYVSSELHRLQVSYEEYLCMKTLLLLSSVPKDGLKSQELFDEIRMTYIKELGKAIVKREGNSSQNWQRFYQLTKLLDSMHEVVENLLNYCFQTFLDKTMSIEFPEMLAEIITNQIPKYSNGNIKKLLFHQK
# Experiment: qHTS assay to identify small molecule antagonists of the glucocorticoid receptor (GR) signaling pathway (AID 720692)
# Settings: GR-bla HeLa, beta-lactamase FRET ratio, dexamethasone-stimulated, 18 h; series mostly up to 58.5 µM
# Summary of the method: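 GRE-bla HeLa line, dex-stimulated (5 nM final). Compound exposure 18 h, 37 C. Beta-lactamase FRET read after 2 h RT substrate.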
row,Compound,Potency
1,O=C1CCCCC1C1CCCCC1 (stereo unspecified),inactive
2,CC(C)(C)c1ccc(OC(=O)c2ccccc2O)cc1,inactive
3,Cc1cc2c(s1)Nc1ccccc1N=C2N1CCN(C)CC1,inactive
4,O=C1C=CC(=O)O1,inactive
5,O=C(O)c1ccccc1Nc1cc(Cl)ccc1C(=O)O,inactive
6,CCCNC(C)C(=O)Nc1c(C)csc1C(=O)OC (stereo unspecified),inactive
7,CCCCC(CC)COC(=O)COc1cc(Cl)c(Cl)cc1Cl (stereo unspecified),inactive
8,OCCN(CCO)CCN(CCO)CCO,inactive
9,C1CSCCS1,inactive
10,CN1C(=O)CC(c2ccccc2)C1=O (stereo unspecified),inactive
11,NC1=NCC2c3ccccc3Cc3ccccc3N12 (stereo unspecified),inactive
12,COc1cc(Cl)ccc1Cl,inactive
13,CC(C)(C)c1cccc(O)c1,inactive
14,CC[C@H]1CC[C@H](NCc2cc3c(cc2OC)[C@H]2C[C@H]2C(=O)N3C)[C@H](c2ccccc2)N1,inactive
15,CCCCC1CCC(=O)O1 (stereo unspecified),inactive
16,O=C(C(Cl)Cl)N1CCOC12CCCCC2,inactive
17,Oc1ccccc1C=NCc1ccccc1,inactive
18,NC/C=C/C(=O)O,inactive
19,COC(=O)c1ccc2cc(C(=O)OC)ccc2c1,inactive
20,CCOC(=O)CS,inactive
21,COc1cc(N)c(Cl)cc1C(=O)NC1CCN(Cc2ccccc2)CC1,inactive
